# Assay results: PMC7862700, “An all-to-all approach to the identification of sequence-specific readers for epigenetic DNA modifications on cytosine”
# Tests used:
# Test in all cases: DAPPL (digital affinity profiling via proximity ligation, sequencing); 10 mM Tris-HCl pH 7.5, 50 mM NaCl, 1 mM DTT, 4% glycerol, room temperature, 30 min; GST-TFs on glutathione beads, 16-mer random dsDNA library, 0.1% formaldehyde crosslink after washing; high values mean tight binding
# FLI1 = target: T1, FLI1 (Homo sapiens, UniProt Q01543 1-452); settings: protein: recombinant; tags: N-terminal GST; dsDNA, one strand shown
# T1 sequence: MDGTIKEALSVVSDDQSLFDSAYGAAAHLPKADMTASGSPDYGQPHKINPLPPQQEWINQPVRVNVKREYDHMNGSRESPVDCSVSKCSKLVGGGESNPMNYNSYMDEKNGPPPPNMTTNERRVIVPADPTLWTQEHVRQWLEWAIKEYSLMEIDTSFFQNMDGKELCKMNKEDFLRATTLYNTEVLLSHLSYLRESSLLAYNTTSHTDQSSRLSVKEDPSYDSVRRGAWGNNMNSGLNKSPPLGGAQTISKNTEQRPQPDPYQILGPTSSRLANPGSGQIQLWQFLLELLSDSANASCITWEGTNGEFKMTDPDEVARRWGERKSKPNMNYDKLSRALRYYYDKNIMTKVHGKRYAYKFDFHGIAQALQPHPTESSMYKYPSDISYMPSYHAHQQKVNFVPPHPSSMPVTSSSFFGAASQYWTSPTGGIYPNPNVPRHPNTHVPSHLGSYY
# In short: (§1)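 Human transcription factors were made in yeast as GST fusions, captured on glutathione beads and barcoded with DNA. With a tag-only sample included, the pool was incubated with 200 nmole of a random double-stranded 16-mer DNA library in Tris/NaCl/DTT/glycerol buffer at room temperature for 30 min, then crosslinked with 0.1% formaldehyde after washing, ligated by proximity, amplified and sequenced. For binding signal, each hexamer's read frequency for a factor is divided by its frequency for the tag-only sample.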
# ELK1 = target: T2, ELK1 (Homo sapiens, UniProt P19419 1-428); settings: protein: recombinant; tags: N-terminal GST; dsDNA, one strand shown
# T2 sequence: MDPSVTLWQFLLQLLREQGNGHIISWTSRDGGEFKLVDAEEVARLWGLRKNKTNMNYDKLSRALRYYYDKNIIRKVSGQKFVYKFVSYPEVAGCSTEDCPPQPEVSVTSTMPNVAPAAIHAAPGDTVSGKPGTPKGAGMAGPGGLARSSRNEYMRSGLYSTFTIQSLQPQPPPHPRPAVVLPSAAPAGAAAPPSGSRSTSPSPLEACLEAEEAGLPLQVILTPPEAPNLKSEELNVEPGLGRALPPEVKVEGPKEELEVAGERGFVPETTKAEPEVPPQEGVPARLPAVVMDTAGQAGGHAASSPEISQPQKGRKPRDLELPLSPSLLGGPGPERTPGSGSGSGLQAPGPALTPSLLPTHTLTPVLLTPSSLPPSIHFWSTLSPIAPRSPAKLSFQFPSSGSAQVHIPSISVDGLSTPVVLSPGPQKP
# In short: as §1
# GABPA = target: T3, GABPA (Homo sapiens, UniProt Q06546 1-454); settings: protein: recombinant; tags: N-terminal GST; dsDNA, one strand shown
# T3 sequence: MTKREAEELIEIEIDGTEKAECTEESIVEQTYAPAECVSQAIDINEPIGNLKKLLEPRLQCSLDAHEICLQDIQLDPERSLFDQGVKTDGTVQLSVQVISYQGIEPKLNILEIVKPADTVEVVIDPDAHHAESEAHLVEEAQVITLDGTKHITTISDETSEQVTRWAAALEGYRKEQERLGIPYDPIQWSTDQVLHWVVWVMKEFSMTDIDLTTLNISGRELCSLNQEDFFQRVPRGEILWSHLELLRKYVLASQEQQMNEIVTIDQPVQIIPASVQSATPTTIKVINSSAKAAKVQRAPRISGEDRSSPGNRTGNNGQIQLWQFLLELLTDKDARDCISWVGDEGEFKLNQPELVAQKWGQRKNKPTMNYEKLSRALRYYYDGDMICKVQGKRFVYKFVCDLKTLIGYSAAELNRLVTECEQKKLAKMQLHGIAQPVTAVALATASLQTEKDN
# In short: as §1
# ERG = target: T4, ERG (Homo sapiens, UniProt P11308 1-479); settings: protein: recombinant; tags: N-terminal GST; dsDNA, one strand shown
# T4 sequence: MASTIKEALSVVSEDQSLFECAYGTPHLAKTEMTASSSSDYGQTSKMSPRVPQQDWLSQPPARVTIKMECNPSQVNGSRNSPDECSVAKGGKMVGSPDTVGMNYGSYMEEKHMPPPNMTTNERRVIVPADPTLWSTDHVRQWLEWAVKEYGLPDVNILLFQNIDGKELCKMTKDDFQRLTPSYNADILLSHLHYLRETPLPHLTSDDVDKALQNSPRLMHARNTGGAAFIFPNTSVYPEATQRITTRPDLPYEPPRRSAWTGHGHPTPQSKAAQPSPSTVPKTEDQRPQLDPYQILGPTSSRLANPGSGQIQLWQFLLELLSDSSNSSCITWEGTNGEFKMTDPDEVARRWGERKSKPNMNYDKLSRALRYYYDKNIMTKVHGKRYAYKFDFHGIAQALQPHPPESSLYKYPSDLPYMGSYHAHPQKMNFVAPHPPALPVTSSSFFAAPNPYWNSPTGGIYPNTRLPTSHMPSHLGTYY
# In short: as §1
# ELF1 = ELF1 (Homo sapiens, UniProt P32519 1-619); settings: protein: recombinant; tags: N-terminal GST; dsDNA, one strand shown
# Sequence of ELF1 (P32519 whole entry): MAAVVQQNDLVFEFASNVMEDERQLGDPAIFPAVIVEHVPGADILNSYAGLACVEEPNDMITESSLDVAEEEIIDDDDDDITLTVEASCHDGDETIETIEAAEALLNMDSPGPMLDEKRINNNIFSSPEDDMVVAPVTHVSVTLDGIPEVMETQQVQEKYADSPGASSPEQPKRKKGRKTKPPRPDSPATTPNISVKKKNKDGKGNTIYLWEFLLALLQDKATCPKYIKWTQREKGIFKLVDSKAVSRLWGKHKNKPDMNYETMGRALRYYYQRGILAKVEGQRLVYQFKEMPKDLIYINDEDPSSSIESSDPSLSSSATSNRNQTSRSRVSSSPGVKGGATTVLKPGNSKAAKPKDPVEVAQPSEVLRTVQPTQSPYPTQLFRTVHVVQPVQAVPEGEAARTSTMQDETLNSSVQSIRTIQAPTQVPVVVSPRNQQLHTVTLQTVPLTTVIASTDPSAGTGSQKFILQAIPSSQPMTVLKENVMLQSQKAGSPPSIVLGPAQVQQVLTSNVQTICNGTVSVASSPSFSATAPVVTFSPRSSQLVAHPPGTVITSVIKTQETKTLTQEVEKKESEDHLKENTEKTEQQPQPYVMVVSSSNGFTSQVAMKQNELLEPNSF
# In short: as §1
# EHF = target: T5, EHF (Homo sapiens, UniProt Q9NZC4 1-300); settings: protein: recombinant; tags: N-terminal GST; dsDNA, one strand shown
# T5 sequence: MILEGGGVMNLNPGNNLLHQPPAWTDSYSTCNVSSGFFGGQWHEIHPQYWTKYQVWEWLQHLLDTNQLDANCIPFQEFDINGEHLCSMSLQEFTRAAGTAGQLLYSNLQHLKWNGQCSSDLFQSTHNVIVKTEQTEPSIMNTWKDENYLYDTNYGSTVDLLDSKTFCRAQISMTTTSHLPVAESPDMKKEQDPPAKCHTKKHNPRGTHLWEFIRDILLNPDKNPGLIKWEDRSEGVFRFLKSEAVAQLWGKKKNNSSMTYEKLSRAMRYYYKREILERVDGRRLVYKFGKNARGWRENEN
# In short: as §1
# SPIB = SPIB (Homo sapiens, UniProt Q01892 1-262); settings: protein: recombinant; tags: N-terminal GST; dsDNA, one strand shown
# Sequence of SPIB (Q01892 whole entry): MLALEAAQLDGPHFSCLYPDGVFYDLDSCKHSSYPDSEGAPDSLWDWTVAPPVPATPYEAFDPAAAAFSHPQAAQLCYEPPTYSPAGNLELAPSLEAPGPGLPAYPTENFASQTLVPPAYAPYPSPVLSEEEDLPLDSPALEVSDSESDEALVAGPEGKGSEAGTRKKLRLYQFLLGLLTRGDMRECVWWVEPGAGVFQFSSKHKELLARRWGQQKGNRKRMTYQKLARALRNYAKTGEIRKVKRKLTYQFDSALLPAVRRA
# In short: as §1
# ELK3 = target: T6, ELK3 (Homo sapiens, UniProt P41970 1-407); settings: protein: recombinant; tags: N-terminal GST; dsDNA, one strand shown
# T6 sequence: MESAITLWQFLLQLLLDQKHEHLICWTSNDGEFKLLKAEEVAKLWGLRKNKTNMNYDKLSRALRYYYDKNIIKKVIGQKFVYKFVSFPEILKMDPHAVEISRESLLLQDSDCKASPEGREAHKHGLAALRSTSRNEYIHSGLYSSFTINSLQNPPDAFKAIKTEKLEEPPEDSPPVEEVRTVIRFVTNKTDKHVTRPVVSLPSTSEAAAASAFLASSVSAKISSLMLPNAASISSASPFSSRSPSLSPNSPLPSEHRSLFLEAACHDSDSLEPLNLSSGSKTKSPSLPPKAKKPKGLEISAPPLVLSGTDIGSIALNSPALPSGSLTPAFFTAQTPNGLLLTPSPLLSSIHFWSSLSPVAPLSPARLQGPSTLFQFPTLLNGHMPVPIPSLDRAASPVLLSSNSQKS
# In short: as §1
# FEV = target: T7, FEV (Homo sapiens, UniProt Q99581 1-238); settings: protein: recombinant; tags: N-terminal GST; dsDNA, one strand shown
# T7 sequence: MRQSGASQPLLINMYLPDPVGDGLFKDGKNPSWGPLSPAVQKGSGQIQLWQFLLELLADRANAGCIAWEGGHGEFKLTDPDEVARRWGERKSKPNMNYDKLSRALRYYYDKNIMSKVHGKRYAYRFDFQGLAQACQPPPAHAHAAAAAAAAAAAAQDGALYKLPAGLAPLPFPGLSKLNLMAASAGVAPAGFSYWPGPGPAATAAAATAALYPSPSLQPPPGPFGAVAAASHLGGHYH
# In short: as §1
# ETV5 = ETV5 (Homo sapiens, UniProt P41161 1-510); settings: protein: recombinant; tags: N-terminal GST; dsDNA, one strand shown
# Sequence of ETV5 (P41161 whole entry): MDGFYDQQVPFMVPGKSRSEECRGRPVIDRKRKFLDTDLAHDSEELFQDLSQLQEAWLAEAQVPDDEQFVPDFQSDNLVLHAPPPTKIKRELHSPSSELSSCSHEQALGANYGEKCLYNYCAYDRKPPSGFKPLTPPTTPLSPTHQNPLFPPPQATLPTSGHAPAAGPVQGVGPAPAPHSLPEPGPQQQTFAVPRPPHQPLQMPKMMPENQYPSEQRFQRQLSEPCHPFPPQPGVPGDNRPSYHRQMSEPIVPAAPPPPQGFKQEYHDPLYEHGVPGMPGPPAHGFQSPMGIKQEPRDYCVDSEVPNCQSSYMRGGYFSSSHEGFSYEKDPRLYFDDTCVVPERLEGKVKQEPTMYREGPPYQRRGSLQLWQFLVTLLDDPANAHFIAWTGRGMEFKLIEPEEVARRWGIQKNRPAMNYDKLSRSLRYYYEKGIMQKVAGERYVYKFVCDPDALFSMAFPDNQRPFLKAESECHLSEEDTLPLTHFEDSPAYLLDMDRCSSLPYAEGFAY
# In short: as §1
# HSF1 = HSF1 (Homo sapiens, UniProt Q00613 1-529); settings: protein: recombinant; tags: N-terminal GST; chain copies: 3; dsDNA, one strand shown
# Sequence of HSF1 (Q00613 whole entry): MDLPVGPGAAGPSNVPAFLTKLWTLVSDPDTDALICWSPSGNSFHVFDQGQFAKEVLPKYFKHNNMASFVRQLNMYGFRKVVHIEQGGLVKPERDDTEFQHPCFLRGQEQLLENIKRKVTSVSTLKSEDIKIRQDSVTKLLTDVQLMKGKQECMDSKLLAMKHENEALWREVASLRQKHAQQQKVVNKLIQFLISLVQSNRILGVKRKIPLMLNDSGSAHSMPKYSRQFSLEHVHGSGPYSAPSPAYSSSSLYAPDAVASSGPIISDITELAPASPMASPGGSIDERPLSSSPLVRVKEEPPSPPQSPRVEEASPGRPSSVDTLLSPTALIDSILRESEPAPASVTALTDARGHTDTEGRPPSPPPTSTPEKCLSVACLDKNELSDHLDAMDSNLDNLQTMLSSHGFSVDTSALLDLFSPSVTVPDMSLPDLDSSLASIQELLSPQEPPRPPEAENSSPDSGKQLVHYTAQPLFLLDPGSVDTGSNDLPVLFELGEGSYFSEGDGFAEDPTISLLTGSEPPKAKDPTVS
# In short: as §1
# SPIC = target: T8, SPIC (Homo sapiens, UniProt Q8N5J4 1-248); settings: protein: recombinant; tags: N-terminal GST; dsDNA, one strand shown
# T8 sequence: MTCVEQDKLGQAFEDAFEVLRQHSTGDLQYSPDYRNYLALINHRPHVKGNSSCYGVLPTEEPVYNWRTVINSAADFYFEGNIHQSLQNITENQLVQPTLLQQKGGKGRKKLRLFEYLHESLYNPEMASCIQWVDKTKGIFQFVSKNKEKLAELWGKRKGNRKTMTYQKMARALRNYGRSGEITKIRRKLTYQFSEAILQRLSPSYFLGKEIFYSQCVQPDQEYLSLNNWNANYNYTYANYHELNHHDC
# In short: as §1
# ELF4 = ELF4 (Homo sapiens, UniProt Q99607 1-663); settings: protein: recombinant; tags: N-terminal GST; dsDNA, one strand shown
# Sequence of ELF4 (Q99607 whole entry): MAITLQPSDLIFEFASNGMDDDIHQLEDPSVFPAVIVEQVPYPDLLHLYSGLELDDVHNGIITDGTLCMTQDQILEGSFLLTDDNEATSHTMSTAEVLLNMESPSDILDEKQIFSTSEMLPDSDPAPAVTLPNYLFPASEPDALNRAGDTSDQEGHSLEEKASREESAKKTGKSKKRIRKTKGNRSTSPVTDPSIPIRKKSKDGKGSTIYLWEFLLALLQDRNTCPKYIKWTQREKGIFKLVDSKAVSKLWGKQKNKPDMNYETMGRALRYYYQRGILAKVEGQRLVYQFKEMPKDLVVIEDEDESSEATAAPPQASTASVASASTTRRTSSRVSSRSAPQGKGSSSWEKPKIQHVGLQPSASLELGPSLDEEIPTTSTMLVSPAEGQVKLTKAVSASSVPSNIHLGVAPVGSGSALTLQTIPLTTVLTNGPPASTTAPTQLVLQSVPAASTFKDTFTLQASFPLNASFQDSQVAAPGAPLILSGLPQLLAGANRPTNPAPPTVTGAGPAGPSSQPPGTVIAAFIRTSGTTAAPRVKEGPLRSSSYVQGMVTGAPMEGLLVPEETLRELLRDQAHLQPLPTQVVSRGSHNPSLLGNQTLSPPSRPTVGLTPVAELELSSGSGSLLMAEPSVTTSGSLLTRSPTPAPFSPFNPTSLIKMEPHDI
# In short: as §1
# ELK4 = target: T9, ELK4 (Homo sapiens, UniProt P28324-2 1-405); settings: protein: recombinant; tags: N-terminal GST; dsDNA, one strand shown
# T9 sequence: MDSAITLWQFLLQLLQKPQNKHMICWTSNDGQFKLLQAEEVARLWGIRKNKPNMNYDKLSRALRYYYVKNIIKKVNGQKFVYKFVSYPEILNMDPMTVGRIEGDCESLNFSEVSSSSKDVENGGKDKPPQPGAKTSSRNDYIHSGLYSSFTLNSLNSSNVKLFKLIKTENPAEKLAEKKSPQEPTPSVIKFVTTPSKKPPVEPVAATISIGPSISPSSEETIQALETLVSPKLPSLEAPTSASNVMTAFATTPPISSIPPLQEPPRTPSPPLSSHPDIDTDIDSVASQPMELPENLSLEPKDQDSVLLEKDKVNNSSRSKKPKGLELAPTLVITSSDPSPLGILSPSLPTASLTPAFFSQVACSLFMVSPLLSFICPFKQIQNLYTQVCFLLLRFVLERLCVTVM
# In short: as §1
# ETV2 = target: T10, ETV2 (Homo sapiens, UniProt O00321 1-342); settings: protein: recombinant; tags: N-terminal GST; dsDNA, one strand shown
# T10 sequence: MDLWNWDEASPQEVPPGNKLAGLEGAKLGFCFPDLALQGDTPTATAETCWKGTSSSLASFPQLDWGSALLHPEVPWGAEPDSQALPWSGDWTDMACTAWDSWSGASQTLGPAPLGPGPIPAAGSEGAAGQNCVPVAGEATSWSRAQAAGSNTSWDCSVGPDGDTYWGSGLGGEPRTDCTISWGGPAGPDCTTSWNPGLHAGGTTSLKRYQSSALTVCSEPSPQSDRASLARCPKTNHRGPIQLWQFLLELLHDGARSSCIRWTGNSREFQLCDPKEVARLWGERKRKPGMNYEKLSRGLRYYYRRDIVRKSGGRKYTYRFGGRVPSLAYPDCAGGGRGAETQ
# In short: as §1
# ELF3 = target: T11, ELF3 (Homo sapiens, UniProt P78545 1-371); settings: protein: recombinant; tags: N-terminal GST; dsDNA, one strand shown
# T11 sequence: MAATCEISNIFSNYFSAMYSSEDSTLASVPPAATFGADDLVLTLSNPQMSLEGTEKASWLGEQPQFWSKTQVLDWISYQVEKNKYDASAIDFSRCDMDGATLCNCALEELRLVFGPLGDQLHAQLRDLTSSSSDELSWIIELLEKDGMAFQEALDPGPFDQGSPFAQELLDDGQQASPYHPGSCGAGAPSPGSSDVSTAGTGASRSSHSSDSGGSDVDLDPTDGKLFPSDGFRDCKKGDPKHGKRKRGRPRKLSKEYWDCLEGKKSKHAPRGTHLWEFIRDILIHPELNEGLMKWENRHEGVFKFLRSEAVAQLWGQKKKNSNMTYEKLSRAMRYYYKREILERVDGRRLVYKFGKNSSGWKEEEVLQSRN
# In short: as §1
# CRX = CRX (Homo sapiens, UniProt O43186 1-299); settings: protein: recombinant; tags: N-terminal GST; dsDNA, one strand shown
# Sequence of CRX (O43186 whole entry): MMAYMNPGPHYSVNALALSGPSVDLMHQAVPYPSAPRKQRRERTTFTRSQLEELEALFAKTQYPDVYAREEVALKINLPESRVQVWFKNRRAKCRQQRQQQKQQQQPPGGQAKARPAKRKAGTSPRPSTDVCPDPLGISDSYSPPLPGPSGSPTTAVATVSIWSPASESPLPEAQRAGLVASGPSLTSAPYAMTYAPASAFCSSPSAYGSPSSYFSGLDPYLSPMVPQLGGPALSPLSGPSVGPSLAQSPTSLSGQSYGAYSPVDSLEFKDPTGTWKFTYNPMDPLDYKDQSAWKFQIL
# In short: as §1
# ETV1 = ETV1 (Homo sapiens, UniProt P50549 1-477); settings: protein: recombinant; tags: N-terminal GST; dsDNA, one strand shown
# Sequence of ETV1 (P50549 whole entry): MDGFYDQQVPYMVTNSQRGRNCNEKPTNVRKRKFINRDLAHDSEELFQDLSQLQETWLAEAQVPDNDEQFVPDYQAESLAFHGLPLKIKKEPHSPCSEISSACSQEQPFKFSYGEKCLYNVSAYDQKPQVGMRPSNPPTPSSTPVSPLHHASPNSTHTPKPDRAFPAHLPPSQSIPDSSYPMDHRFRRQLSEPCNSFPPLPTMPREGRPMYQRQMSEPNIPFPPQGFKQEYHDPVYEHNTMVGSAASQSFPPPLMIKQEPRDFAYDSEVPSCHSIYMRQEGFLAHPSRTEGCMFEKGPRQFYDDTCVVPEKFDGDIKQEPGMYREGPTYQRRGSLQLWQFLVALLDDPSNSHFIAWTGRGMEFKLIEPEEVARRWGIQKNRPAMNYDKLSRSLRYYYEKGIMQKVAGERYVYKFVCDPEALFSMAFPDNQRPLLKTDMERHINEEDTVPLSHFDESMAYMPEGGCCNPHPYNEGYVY
# In short: as §1
sequence,measurement,setting,value
TTAGTA,binding signal,FLI1,"1.23 fold enrichment (6-mer frequency, TF over GST control)"
same,binding signal,ELK1,"1.13 fold enrichment (6-mer frequency, TF over GST control)"
same,binding signal,GABPA,"1.21 fold enrichment (6-mer frequency, TF over GST control)"
same,binding signal,ERG,"1.21 fold enrichment (6-mer frequency, TF over GST control)"
same,binding signal,ELF1,"1.12 fold enrichment (6-mer frequency, TF over GST control)"
same,binding signal,EHF,"1.08 fold enrichment (6-mer frequency, TF over GST control)"
same,binding signal,SPIB,"1.06 fold enrichment (6-mer frequency, TF over GST control)"
same,binding signal,ELK3,"1.08 fold enrichment (6-mer frequency, TF over GST control)"
same,binding signal,FEV,"1.05 fold enrichment (6-mer frequency, TF over GST control)"
same,binding signal,ETV5,"1.15 fold enrichment (6-mer frequency, TF over GST control)"
same,binding signal,HSF1,"1.68 fold enrichment (6-mer frequency, TF over GST control)"
same,binding signal,SPIC,"1.16 fold enrichment (6-mer frequency, TF over GST control)"
same,binding signal,ELF4,"1.1 fold enrichment (6-mer frequency, TF over GST control)"
same,binding signal,ELK4,"1.12 fold enrichment (6-mer frequency, TF over GST control)"
same,binding signal,ETV2,"1.22 fold enrichment (6-mer frequency, TF over GST control)"
same,binding signal,ELF3,"1.15 fold enrichment (6-mer frequency, TF over GST control)"
same,binding signal,CRX,"2.39 fold enrichment (6-mer frequency, TF over GST control)"
same,binding signal,ETV1,"1.11 fold enrichment (6-mer frequency, TF over GST control)"
